Only some compounds are listed: those with a hit (about 3.6% of all), similar ones and a draw of the others.
PLK1 PBD inh: blocks phosphopeptide binding to human PLK1 polo-box domain | P53350 | Plk1 PBD binding of FITC phosphopeptide, fluorescence polarization | Potency, µM, usual class: inhibitors | hit rate 2.8% among 360,000 | AID 720504; note: series mostly up to about 57 µM; nearly all actives have a fitted effect of over 65% in size
Target sequence (P53350 whole entry, looked up, the tested form may be a part): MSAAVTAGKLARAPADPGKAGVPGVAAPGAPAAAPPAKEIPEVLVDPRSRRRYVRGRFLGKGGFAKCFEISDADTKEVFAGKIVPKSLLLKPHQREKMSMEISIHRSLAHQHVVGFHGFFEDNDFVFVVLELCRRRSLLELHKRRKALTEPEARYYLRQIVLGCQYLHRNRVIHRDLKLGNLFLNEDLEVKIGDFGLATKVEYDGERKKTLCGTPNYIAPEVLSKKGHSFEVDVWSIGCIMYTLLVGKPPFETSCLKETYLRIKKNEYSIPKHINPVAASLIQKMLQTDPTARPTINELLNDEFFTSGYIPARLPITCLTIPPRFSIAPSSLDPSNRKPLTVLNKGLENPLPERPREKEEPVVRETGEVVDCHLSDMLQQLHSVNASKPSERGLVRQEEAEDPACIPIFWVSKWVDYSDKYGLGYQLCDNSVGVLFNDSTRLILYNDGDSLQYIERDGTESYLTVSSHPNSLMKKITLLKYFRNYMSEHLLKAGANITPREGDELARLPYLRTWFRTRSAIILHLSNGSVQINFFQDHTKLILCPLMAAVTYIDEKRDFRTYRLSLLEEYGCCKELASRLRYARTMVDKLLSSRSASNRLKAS
GCN5L2 inh-1: inhibitors of human GCN5L2 histone acetyltransferase; AID 504327; hit rate 0.21% among 390,000; GCN5L2 HAT assay, ThioGlo1 CoA-SH fluorescence; Potency, µM (titrated, usually from 58.9 µM), hits mostly inhibitors
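Titration-based screen in which CoA formation is detected via maleimide probe ThioGlo1 (50uM) turning fluorescent on thiol reaction; substrates H3(1-25) 75uM and acetyl-CoA 70uM, GCN5L2 20nM, 20 min incubation at room temperature.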
Rango-impB inh: Rango-importin beta binding inhibition; Q14974; Rango CFP/YFP FRET sensor + importin beta, 45 min; Potency, µM (top dose mostly 92.2 µM); hit rate 0.031% among 340,000; AID 540263; calls by dose curve; note: nearly all actives have a fitted effect of over 15% in size
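Inhibition scored from the CFP 486 nm/YFP 530 nm FRET ratio 45 min after adding 0.125 microM importin beta to 50 nM Rango biosensor preincubated 5 min with compound (room temperature, PBS with DTT, Tween-20, BSA). No-importin wells as positive control.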
Rango release inh: inhibitors of RanGTP-induced Rango-importin beta complex dissociation | Biochemical FRET Rango-importin beta, RanGTP-induced dissociation | Potency, µM (highest dose often 46.1 µM) | hit rate 0.071% among 340,000; calls by dose curve; note: nearly all actives have a fitted effect of over 45% in size
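Rango (0.1 uM)–importin beta (0.25 uM) complex; RanGTP-RCC1 trigger; 45 min RT; CFP/YFP FRET read.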
PI5P4K alpha inh: blocks human PI5P4K alpha kinase activity | hit rate 1.2% among 330,000 | PI5P4Kalpha enzyme, ADP-Glo luminescence, 60 min; stronger effect = lower value | max response, % | P48426; active = max response of -50% or lower; inconclusive = between -30% and -50%; inactive = -30% or higher; note: value at the top dose of about 77 µM
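Luminescence from ADP-Glo served as readout of PI5P4Kalpha activity in a qHTS format. Reaction: enzyme, substrate, compound, ATP at 5 microM final, 60 min at RT.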
VDR inhibitor: vitamin D3 receptor (human) inhibition; Potency, µM, usual class: inhibitors; AID 504847; VDR-SRC2-3 peptide fluorescence polarization, 2 h; hit rate 0.93% among 400,000; P11473
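Fluorescence polarization assay of small-molecule disruption of VDR binding to coregulator peptide SRC2-3. Compounds and controls pin-transferred, then read after 2 h incubation at ambient room temperature.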
GCN5L2 inh-2: confirmation of human GCN5L2 histone acetyltransferase inhibitors. GCN5L2 HAT, ThioGlo1 CoA fluorescence, 20 min. shares compounds with GCN5L2 inh-1. Potency, µM, actives largely listed as inhibitors. hit rate 70% among 140
USP1 UbRho: validation of human USP1/UAF1 inhibitors. hit rate 50% among 50. Potency, µM (titrated, usually from 114 µM), actives largely listed as inhibitors. shares compounds with VDR inhibitor. AID 540327. Ub-Rhodamine cleavage, fluorescence kinetic read
VDR confirm: confirmation of human vitamin D receptor inhibitors. AID 602199. hit rate 89% among 840. VDR-coactivator inhibition assay, qHTS confirmation. shares compounds with VDR inhibitor. Potency, µM, hits mostly inhibitors
VDR FP: confirmation of human VDR-coactivator binding inhibitors, fluorescein label; shares compounds with VDR inhibitor; VDR-coactivator binding, fluorescein fluorescence polarization; Potency, µM (doses to about 57.1 µM), actives largely listed as inhibitors; hit rate 48% among 840; AID 602200
VDR bla: VDR (human) inhibition, cell-based beta-lactamase validation; Potency, µM (series often up to 46.1 µM), usual class: inhibitors; hit rate 23% among 840; VDR beta-lactamase reporter cells, FRET ratio; cells co-treated with VDR agonist LG190178; AID 602202; shares compounds with VDR inhibitor
VDR viability: cytotoxic in counter-screen for VDR inhibitors; shares compounds with VDR inhibitor; cytotoxicity counter-screen, cell viability, qHTS; Potency, µM (top dose mostly 48.3 µM), most hits filed as cytotoxic; AID 602204; hit rate 18% among 840; note: nearly all actives have a fitted effect of over 75% in size
TbPYK inh: confirmation of Trypanosoma brucei pyruvate kinase inhibitors; shares compounds with PLK1 PBD inh; recombinant TbPYK, Kinase-Glo ATP luminescence; Potency, µM (highest dose often 76.9 µM), actives largely listed as inhibitors; hit rate 67% among 890; AID 720569; note: nearly all actives have a fitted effect of over 70% in size
TbPYK orthogonal: orthogonal confirmation of Trypanosoma brucei pyruvate kinase inhibitors; recombinant TbPYK, ADP-Glo luminescence, 60 min; Potency, µM (series often up to 76.9 µM), actives largely listed as inhibitors; shares compounds with PLK1 PBD inh; hit rate 62% among 890; AID 720584; note: nearly all actives have a fitted effect of over 75% in size
Each line names hits and unclear results; the compound was inactive in the other large screens (follow-up assays come after a bar, where shown); ! = repeats disagree. Unless noted, calls come from the whole dose curve; as a rule, active = well fitted curve in the direction sought with a large enough effect; inconclusive = small, poorly fitted or top-dose-only effect, or another doubt; inactive = no such curve, though single readings can be large; an effect the other way counts as inactive or inconclusive.

CN1CCN(CCCN2c3ccccc3Sc3ccc(C(F)(F)F)cc32)CC1	GCN5L2 inh-1 inconclusive, VDR inhibitor inconclusive | USP1 UbRho inconclusive
COc1ccc(/C=C2\COc3ccccc3C2=O)cc1OC	PLK1 PBD inh 27µM, VDR inhibitor inconclusive | VDR confirm 22 | VDR FP 16µM | VDR bla inconclusive | VDR viability inconclusive
CCCCn1cnc2cc(NCc3ccccc3Cl)ccc21	none (no result: PLK1 PBD inh, Rango-impB inh, Rango release inh, PI5P4K alpha inh)
CC(C)(O)C1Cc2cc(/C=C/C(=O)O)c(O)cc2O1 (stereo not drawn)	PLK1 PBD inh 2.99µM, GCN5L2 inh-1 10µM, Rango-impB inh inconclusive, PI5P4K alpha inh -66.4, VDR inhibitor inconclusive | GCN5L2 inh-2 9.13 | TbPYK inh 12.6µM | TbPYK orthogonal 14.1µM
CN1CCC2(CC1)N=C(c1ccc(F)cc1)C(=S)N2C(=O)c1ccccc1	PLK1 PBD inh inconclusive, VDR inhibitor 45µM | VDR confirm 19 | VDR FP inconclusive | VDR bla inactive | VDR viability inconclusive
CCN(CC)c1ccc(N=Cc2ccc([N+](=O)[O-])o2)cc1	Rango-impB inh inconclusive, VDR inhibitor inconclusive | VDR confirm 7.94 | VDR FP inactive | VDR bla inactive | VDR viability inactive
CCCc1cc(=O)[nH]c(SCC(=O)c2c(C)[nH]c3ccccc23)n1	none
O=[N+]([O-])c1c(Nc2ccccc2O)ccc2nonc12	none
CCCCn1c(=N)c(S(=O)(=O)c2ccc(Cl)cc2)cc2c(=O)n3cccc(C)c3nc21	none (no result: PLK1 PBD inh, Rango-impB inh, Rango release inh, PI5P4K alpha inh)
c1ccc2sc(SN3CCOCC3)nc2c1	PLK1 PBD inh 21.2µM, GCN5L2 inh-1 inconclusive, PI5P4K alpha inh -76.3, VDR inhibitor inconclusive | GCN5L2 inh-2 14.5 | TbPYK inh 28.2µM | TbPYK orthogonal 35.5µM
CN=c1nc(-c2ccccc2)n(-c2ccccc2)s1	PLK1 PBD inh 2.99µM, GCN5L2 inh-1 2.24µM, PI5P4K alpha inh -85.8, VDR inhibitor 50.1µM | GCN5L2 inh-2 2.57 | TbPYK inh 0.891µM | TbPYK orthogonal 1.78µM
CN1C(=O)/C(=N\OC(=O)c2ccccc2Cl)c2ccccc21	PLK1 PBD inh 2.67µM, VDR inhibitor inconclusive | VDR confirm 14.1 | VDR FP 15.8µM | VDR bla inconclusive | VDR viability inactive
COc1ccccc1-n1c(SC)nc2c(sc(=S)n2-c2ccccc2)c1=O	none
COc1cc(OC)c(/C=C/c2nccc3ccccc23)c(OC)c1	none (no result: PLK1 PBD inh, GCN5L2 inh-1, Rango-impB inh, Rango release inh, PI5P4K alpha inh, VDR inhibitor) | VDR confirm 8.9 | VDR FP 1.6µM | VDR bla 21µM | VDR viability inconclusive
COc1ccc(NC(=O)CCS(=O)(=O)c2nc(-c3cccs3)cc(C(F)(F)F)n2)cc1OC	VDR inhibitor 44.7µM (no result: PLK1 PBD inh, Rango-impB inh, Rango release inh, PI5P4K alpha inh) | VDR confirm inconclusive | VDR FP 25.1µM | VDR bla inactive | VDR viability inactive
CCC(=O)N1c2ccc(S(=O)(=O)CCC(=O)NCc3cccc(OC)c3)cc2CC1C (stereo not drawn)	none (no result: PLK1 PBD inh, Rango-impB inh, Rango release inh, PI5P4K alpha inh)
Cc1nc2c(c(C)c1CCC(=O)NCc1ccccc1)c(=O)n(C)c(=O)n2C	none (no result: PLK1 PBD inh, Rango-impB inh, Rango release inh, PI5P4K alpha inh)
O=C(CCS(=O)(=O)c1nc(-c2ccc3c(c2)OCO3)cc(C(F)(F)F)n1)Nc1ccc(F)c(Cl)c1	VDR inhibitor 8.91µM (no result: PLK1 PBD inh, Rango-impB inh, Rango release inh, PI5P4K alpha inh) | VDR confirm 7.08 | VDR FP 7.94µM | VDR bla 23.1µM | VDR viability inconclusive
COC(CNC(=O)c1ccc2c3c(onc13)-c1ccccc1C2=O)OC	PLK1 PBD inh 3.4µM, VDR inhibitor 40µM | VDR confirm 3.8 | VDR FP inconclusive | VDR bla inconclusive | VDR viability inconclusive
CCCCN(CC)c1nc(C)nc2c1c(C)c(C)n2-c1c(C)cc(C)cc1C	none (no result: PLK1 PBD inh, Rango-impB inh, Rango release inh, PI5P4K alpha inh)
O=S(=O)(c1ccc(Cl)cc1)c1nc(-c2cccs2)oc1SCc1ccccc1F	none (no result: PLK1 PBD inh, Rango-impB inh, Rango release inh, PI5P4K alpha inh)
O=C(CSc1ccc([N+](=O)[O-])cc1)Nc1cccc(S(=O)(=O)Nc2ccccc2F)c1	PLK1 PBD inh 9.5µM, PI5P4K alpha inh inconclusive, VDR inhibitor 79µM | VDR confirm 19 | VDR FP 22µM | VDR bla inactive | VDR viability inactive
Cc1ccc(-c2cn3c(n2)sc2cc(C(=O)NC4CCCCC4)ccc23)cc1	none (no result: PLK1 PBD inh, Rango-impB inh, Rango release inh, PI5P4K alpha inh)
CCOc1cc(/C=C2\COc3ccccc3C2=O)cc(Br)c1OCC(=O)N(C)C	VDR inhibitor 20µM | VDR confirm 6 | VDR FP inconclusive | VDR bla inconclusive | VDR viability 18µM
O=C(/C=C/c1cccc([N+](=O)[O-])c1)c1cccs1	VDR inhibitor inconclusive | VDR confirm 5.62 | VDR FP 7.94µM | VDR bla inactive | VDR viability inconclusive
Cc1ccccc1C(=O)OCc1cc(=O)n2nc(C3CCCCC3)sc2n1	none (no result: PLK1 PBD inh, Rango-impB inh, Rango release inh, PI5P4K alpha inh)
O=C(COc1ccc(F)cc1)Nc1ccc(S(=O)(=O)N(Cc2ccccc2)c2ccccc2)cc1	none (no result: PLK1 PBD inh, Rango-impB inh, Rango release inh, PI5P4K alpha inh)
O=C(O)c1cccc(CN2C(=O)S/C(=C/c3cccc([N+](=O)[O-])c3)C2=O)c1	PLK1 PBD inh inconclusive, VDR inhibitor 20µM | VDR confirm 18 | VDR FP 22µM | VDR bla inactive | VDR viability inactive

Screens deposited in PubChem by National Center for Advancing Translational Sciences (NCATS).
